Screening results deposited in PubChem BioAssay by The Scripps Research Institute Molecular Screening Center.
Shown are actives, neighbours in structure and some others; about 5.7% of the full set was active somewhere.
AHR act = activators of human aryl hydrocarbon receptor; P35869; AHR-responsive luciferase reporter cells, luminescence; activation, % at 5 µM; 2.5% of 320,000 active; AID 2796; in the data active = activation above about 47%
Target sequence (P35869 whole entry, looked up): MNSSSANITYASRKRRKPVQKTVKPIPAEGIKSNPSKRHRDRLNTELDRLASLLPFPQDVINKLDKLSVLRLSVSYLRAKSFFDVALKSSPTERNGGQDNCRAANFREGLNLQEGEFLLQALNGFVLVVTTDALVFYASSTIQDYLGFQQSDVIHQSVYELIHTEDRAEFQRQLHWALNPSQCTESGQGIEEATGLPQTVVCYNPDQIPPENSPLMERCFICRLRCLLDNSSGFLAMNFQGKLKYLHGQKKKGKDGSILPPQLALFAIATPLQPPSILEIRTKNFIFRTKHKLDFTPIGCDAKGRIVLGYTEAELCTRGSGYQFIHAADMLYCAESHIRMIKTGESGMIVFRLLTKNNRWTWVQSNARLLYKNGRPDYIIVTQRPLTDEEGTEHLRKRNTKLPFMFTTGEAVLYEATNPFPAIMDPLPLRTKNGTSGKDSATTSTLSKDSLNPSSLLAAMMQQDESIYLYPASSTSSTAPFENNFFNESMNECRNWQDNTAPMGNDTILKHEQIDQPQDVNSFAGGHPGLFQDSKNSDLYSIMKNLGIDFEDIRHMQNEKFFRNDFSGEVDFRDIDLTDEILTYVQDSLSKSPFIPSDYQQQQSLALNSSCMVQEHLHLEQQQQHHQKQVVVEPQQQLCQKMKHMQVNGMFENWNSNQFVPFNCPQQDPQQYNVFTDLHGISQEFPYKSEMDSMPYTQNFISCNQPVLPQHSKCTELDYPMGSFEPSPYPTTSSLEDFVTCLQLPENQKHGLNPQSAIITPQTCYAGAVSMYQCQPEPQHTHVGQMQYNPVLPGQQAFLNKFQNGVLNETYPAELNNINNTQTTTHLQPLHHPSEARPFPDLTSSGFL
ssDAF-12 act = activators of S. stercoralis DAF-12 nuclear receptor. HEK293 ssDAF-12/GRIP1 lit1-tk-luc reporter, luminescence; % of 3 µM dafachronic acid response. activation, % at 6.8 µM. 1% of 370,000 active;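 active = activation above the mean over all tested compounds plus 3 SD, cut at about 0.9% in these data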
DAX1 inh-1 = DAX1 (NR0B1) inhibition, primary screen. 1.1% of 370,000 active. HEK293T StAR-luciferase reporter, SF-1/DAX-1 repression relief. inhibition, % at 6.8 µM. AID 652010;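 active = inhibition above the mean over all tested compounds plus 3 SD, cut at about 3.6% in these data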;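 note: higher inhibition means more luminescence from relief of DAX-1 repression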
DAX1 inh-2 = NR0B1 (DAX1) inhibition; P51843; HEK293 Gal4-DAX1 luciferase reporter, luminescence; inhibition, % at 6.75 µM; 0.99% of 340,000 active;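 active = inhibition above the mean over all tested compounds plus 3 SD, cut at about 4.2% in these data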;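 note: inhibition shows as a rise in luminescence from relieved DAX1 repression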
hcDAF-12 act = activates DAF-12 receptor from parasite H. contortus; activation, % at 6.8 µM; 1.4% of 370,000 active; HEK293 hcDAF-12 lit1-tk-luc reporter, luminescence; 0% DMSO, 100% Δ7-dafachronic acid;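 active = activation above the mean of all tested compounds plus 3 SD, cut at about 5.5% in these data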
hgDAF12 agonist = activates the H. glycines DAF-12 receptor ligand-binding domain. HEK293 GAL4-hgDAF12 UAS-luciferase reporter, agonist luminescence; normalized to butyrate control. activation, % at 6.8 µM. AID 687014. 1.8% of 370,000 active;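 active = activation above a cutoff set at the mean of all screened compounds plus 3 SD, cut at about 10% in these data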
AHR act confirm = confirmation of human aryl hydrocarbon receptor activators; shares compounds with AHR act; human cells, AHR-responsive luciferase reporter, luminescence; activation, % at 9 µM; 87% of 2,300 active; AID 2845; in the data active = activation above about 49%;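 note: HepG2 hepatoma cells carrying a DRE-driven firefly luciferase reporter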
PXR counter = PXR activation, counter-screen for AHR activators. shares compounds with AHR act. 88% of 2,300 active. cell-based PXR reporter, luciferase luminescence. activation, % at 11.6 µM. AID 434939; in the data active = activation above about 11%;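 note: human hepatoma DPX-2 cells expressing full-length human PXR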
Each line names hits and unclear results; the compound was inactive in the other large screens (follow-up assays come after a bar, where shown).

COc1ccc(OC)c2sc(N(CCN(C)C)C(=O)/C=C/c3cccs3)nc12	none
Cc1ccccc1Nc1nc(N)nc(COC(=O)c2ccc([N+](=O)[O-])o2)n1	none
Cc1cc(C)cc(C(=O)O/N=C(\N)c2ccc(Br)cc2)c1	none
O=C1c2ccccc2C(=O)c2c1ncn2-c1ccccc1	AHR act 87.2 | AHR act confirm 129.7 | PXR counter 32.6
COC(=O)N/N=C1/C/C(=N\NC(=O)OC)c2ccccc21	AHR act 115 | AHR act confirm 113 | PXR counter inactive
Cc1ccc(NC(=O)CSc2nc(N)cc(=O)[nH]2)cc1S(=O)(=O)N1CCCCCC1	none
COC(=O)c1ccccc1NC(=O)C1CCCC1	none
Fc1ccc(-[n+]2nc(Nc3ccccc3)sc2-c2cccc(Cl)c2Cl)cc1	AHR act 113 | AHR act confirm inactive | PXR counter 92
Cc1ccc(-c2[nH]c(-c3ccccc3)nc2SCC(=O)NCC2CCCO2)cc1 (stereo unspecified)	AHR act 93 | AHR act confirm 91 | PXR counter 110
CCc1ccc(S(=O)(=O)Nc2ccc(-c3nc4cccnc4s3)cc2)s1	AHR act 87.7 | AHR act confirm 82.5 | PXR counter 20.3
CCc1cccc(NC(=O)Cc2cn(C)c3ccccc23)c1	AHR act 104.5 | AHR act confirm inactive | PXR counter 82.7
CSc1ccc(Cn2c(C)c(C(=O)NCCC#N)sc2=O)cc1	none (no result: AHR act, DAX1 inh-2)
O=C(Nc1ccc(Cl)cc1)c1ccc2c(=O)n3c(nc2c1)CCCCC3	none
O=[N+]([O-])c1cc(/C=N\Nc2nc(-c3ccccc3)cs2)ccc1O	AHR act 119 | AHR act confirm inactive | PXR counter inactive
COc1ccc(-c2noc(C(C)NC(=O)c3ccco3)n2)cc1OC (stereo unspecified)	none
Cc1ccc(S(=O)(=O)CCC(=O)OCC(=O)N(Cc2ccccc2)C(C)C)cc1	none
Cc1c(C(=O)OCc2ccccc2)[nH]c2c1C(=O)CC(c1ccco1)C2 (stereo unspecified)	none (no result: ssDAF-12 act, DAX1 inh-1, hcDAF-12 act, hgDAF12 agonist)
C=CCOn1c(C)c(C(C)=O)c2c3no[n+]([O-])c3ccc21	AHR act 111 | AHR act confirm 78 | PXR counter 85
O=C(Nc1cc(C(F)(F)F)cc(C(F)(F)F)c1)Nc1cnn(-c2ccc([N+](=O)[O-])cc2)c1C(F)(F)F	none
COc1ccc(C2CC(c3cccs3)=NN2C(=O)CSc2nc3ccccc3o2)cc1 (stereo unspecified)	AHR act 93 | AHR act confirm 50 | PXR counter 45
CCCCC1OC(CCc2ccccc2)CC2=C1C(=O)OC(C)(C)O2 (stereo unspecified)	none (no result: AHR act, DAX1 inh-2)
CC(C)(C)C(=O)CSc1nc2ncc(Br)cc2[nH]1	AHR act 83.8 | AHR act confirm 56.9 | PXR counter 125.1
CC(C)=NOCC(=O)Nn1c(COc2ccccc2)nc2ccccc2c1=O	none
Cc1ccc(C)c(C(=O)O/N=C(\N)c2ccc(Br)cc2)c1	AHR act 95.0 | AHR act confirm 117.7 | PXR counter 15.1
COc1ccc(S(=O)(=O)Nc2cc3c4c(c2)CC(=O)N4CCC3)cc1C	none
O=C(CNC(c1ccccc1)c1ccccc1)NCc1ccccc1Cl	none
C[C@H]1CN([C@@H](C)CO)S(=O)(=O)c2ccc(Br)cc2O[C@@H]1CN(C)C(=O)CCN1CCCCC1	none (no result: AHR act)
COCC(=O)N/N=C/c1ccc(Sc2nc3ccccc3s2)o1	AHR act 86.4 | AHR act confirm 81.0 | PXR counter 21.5
N#CCC1c2ccccc2CCN1C(=O)Nc1ccc(C(F)(F)F)cc1 (stereo unspecified)	AHR act 103.1 | AHR act confirm 100.0 | PXR counter 181.0
O=C(Nc1cccc(-c2csc(Nc3ccc(Cl)cc3)n2)c1)c1ccccc1	AHR act 93 | AHR act confirm 95 | PXR counter 22
CC(=O)c1ccc(NC(=O)CCCN2C(=O)C(c3ccccc3)Oc3cccnc32)cc1 (stereo unspecified)	none
COc1c2occc2c(OC)c2c(=O)cc(C)oc12	AHR act 103.8 | AHR act confirm 76.6 | PXR counter 13.3
CC(C)[C@H](NC(=O)c1ccccc1Cl)C(=O)OCc1cc(=O)n2cc(Br)ccc2n1	none
COc1cc(/C=N/Nc2nc(Nc3ccccc3)nc(-n3nc(C)cc3C)n2)cc(OC)c1OC	AHR act 79.6 | AHR act confirm 67.8 | PXR counter 26.0
Cc1[nH]n(C(N)=S)c(=O)c1N=Nc1cccc(Cl)c1	AHR act 114 | AHR act confirm 115 | PXR counter 13
O=C(CCCl)N(Cc1nc2ccccc2c(=O)[nH]1)Cc1cccs1	none
COc1cc(CCC(C)=O)ccc1OC(=O)c1c(-c2c(F)cccc2Cl)noc1C	none (no result: AHR act, DAX1 inh-2)
Cc1ccc(NC(=O)CSc2ccccc2NC(=O)c2cccc(Cl)c2)cc1Cl	none
Cc1c(C(=O)Nc2nc3ccccc3[nH]2)oc2ccc(Br)cc12	none
Cc1cc2nc(C)n3c4ccccc4nc3n2n1	AHR act 85 | AHR act confirm 127 | PXR counter 13
CCOCCCN(C(=O)Cn1nnc(-c2ccc(OC)c(OC)c2)n1)C(C(=O)NCC1CCCO1)c1ccc(F)cc1 (stereo unspecified)	none
CCCCCCn1cc(CN2CC(N3CCN(C)CC3)CS2(=O)=O)nn1 (stereo unspecified)	none (no result: AHR act, DAX1 inh-2)
CCc1ccc2nc(/N=C(\N)NC(=O)c3ccccc3)nc(C)c2c1	none
CC1CCCCN1CC(O)COc1ccc(OCC(O)CN2CCCCC2C)cc1 (stereo unspecified)	none
CCOc1ccc(-c2c(C(=O)N/N=C(\C)c3cccnc3)nnn2-c2nonc2N)cc1	AHR act 91 | AHR act confirm 94 | PXR counter 33
CCc1nc2cc(C)nn2c2nc3ccccc3n12	AHR act 91 | AHR act confirm 99 | PXR counter 30
CC1CCc2nc(NC(=O)C3CC3)sc2C1 (stereo unspecified)	AHR act 135.4 | AHR act confirm 104.6 | PXR counter 37.2
C(=N\Nc1ncnc2sc3c(c12)CCC3)/c1ccncc1	AHR act 81.4 | AHR act confirm 124.4 | PXR counter 28.6
C=CCNc1nc(=S)[nH]c2cc(OC)c(OC)cc12	AHR act 104 | AHR act confirm 75 | PXR counter 13
